# Experimental data taken from PubChem BioAssay AID463195 (Sanford-Burnham Center for Chemical Genomics, 2010).
# The campaign covered roughly 330,000 compounds. About 4,600 (1.4%) were called active. The sample holds actives, similar compounds and a random draw of the others, so the mix is not that of the screen.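 How the source made its calls: active means inhibition of 40% or more at the single tested concentration; inactive means the rest.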
# Assay: wild-type TIM10 yeast growth inhibition – luminescence, uHTS, counter-screen for tim10-1 yeast inhibitor project, primary screen (AID 463195);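 further: wild-type TIM10 isogenic control strain grown at permissive 25 °C; 0% = DMSO yeast wells and 100% = minimal medium wells without yeast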
# Settings: S. cerevisiae TIM10 strain growth, BacTiter-Glo luminescence, 24 h; at 10 µM; active compounds read high
row,Compound,inhibition
1,Cn1c(SCc2ccc(F)cc2)nnc1-c1ccncc1,-15.7% (inactive)
2,N/C(=N\OC(=O)Nc1ccc(Cl)c(Cl)c1)c1ncc(C(F)(F)F)cc1Cl,71.5% (active)
3,Cc1ccc2nc(-c3ccc(SCC(=O)Nc4cc(C)on4)nc3)[nH]c2c1,42.6% (active)
4,CC(C)C(NC(=O)C1CCC(C(C)(C)C)CC1)C(=O)NCCCN1CCCCC1 (centres undefined),6.75% (inactive)
5,CCCCN(C(=O)/C=C/c1ccco1)c1c(N)n(CC(C)C)c(=O)[nH]c1=O,-1.39% (inactive)
6,CN(C)C(=O)COC(=O)c1cccc(S(=O)(=O)N2CC3(C)CC2CC(C)(C)C3)c1 (centres undefined),5.89% (inactive)
7,COc1ccc(CNc2ncnc3ccccc23)cc1,2.62% (inactive)
8,CN(C)CCCN(C(=O)c1ccc(S(=O)(=O)N2CCCc3ccccc32)cc1)c1nc2ccc(F)cc2s1,40.9% (active)
9,COC(=O)CNC(=O)c1cc(-c2ccncc2)nc2ccccc12,-9.97% (inactive)
10,O=C(CCN1CCN(c2ccccc2)CC1)NNC(=S)Nc1ccccc1,1.6% (inactive)
11,COc1ccc(Cl)cc1NC(=O)CN(C)CC(=O)Nc1ccc2c(c1)OCO2,-6.17% (inactive)
12,O=S(=O)(NC1CC1)c1ccc2c3c(cccc13)CC2,18.4% (inactive)
13,CCC(CC)C(=O)Nc1c2c(nn1-c1ccc(C)cc1)CS(=O)(=O)C2,4.97% (inactive)
14,O=C(Nc1ccc(Br)cn1)c1ccc([N+](=O)[O-])cc1Cl,14.3% (inactive)
15,COc1cccc(NC(=S)N(CCc2c(C)[nH]c3ccccc23)Cc2ccco2)c1,15.9% (inactive)
16,O=[N+]([O-])c1ccccc1/C=C/CN1CCC(O)CC1,-13.6% (inactive)
17,CCCn1c(C)cc(-c2csc(NC(=O)CCc3nc4ccccc4c(=O)[nH]3)n2)c1C,-24.7% (inactive)
18,COc1ccc(C(=O)Nc2ccccc2C(=O)N/N=C/c2ccccc2OC)cc1,64.2% (active)
19,COc1cc(/C=N/NC(=O)CCc2n[nH]c(=O)[nH]c2=O)ccc1O,5.01% (inactive)
20,COc1cccc(CNC(C)C(=O)Nc2ccc(S(=O)(=O)N3CCCC3)cc2)c1 (centres undefined),18.4% (inactive)
21,CC(C)(C)C(=O)/C(C#N)=C/c1ccc(O)cc1,-0.948% (inactive)
22,CCOC(=O)c1cc(C(=O)Nc2ccc(S(=O)(=O)Nc3ccc(OC)cc3)cc2)nn1C,8.95% (inactive)

row,Compound,inhibition
1,COC(=O)C(C)NC(=O)COc1ccc2ccccc2c1 (centres undefined),4.55% (inactive)
2,Cc1cccc(C)c1NC(=O)Nc1ccccc1-n1ccnc1,3.36% (inactive)
3,O=C(CN1CCN(C(=O)C2CCCO2)CC1)Nc1c(Cl)cccc1Cl (centres undefined),-3.56% (inactive)
4,CC(=C/c1ccccc1)/C=N/NC(=O)c1cc(C)oc1C,9.24% (inactive)
5,O=S(=O)(NN=C1CCCCCCC1)c1ccc(Br)cc1,17.3% (inactive)
6,CC(C)(C)C1CCC(=NNC(=O)c2cc(-c3ccccc3)n[nH]2)CC1 (centres undefined),-10.2% (inactive)
7,NC(=O)C[n+]1cccc(C(N)=O)c1,13.2% (inactive)
8,C=CC[C@H](CC(=O)N(CCO)Cc1ccccc1)C(=O)N[C@@H](COC(=O)[C@@H](CC=C)Cc1ccc(F)cc1)Cc1ccccc1,5.57% (inactive)
9,S=C(Nc1cccc(Cl)c1)Nc1ccc2c(c1)OCCO2,20.4% (inactive)
10,O=C(/C=C/c1cccs1)c1cc(Cl)ccc1OC(=O)N1CCOCC1,52.9% (active)
11,O=S(=O)(c1cccc(-c2cn3ccccc3n2)c1)N1CCCC1,9% (inactive)
12,O=C(COC(=O)C1CCCCC1)Nc1ccc([N+](=O)[O-])cc1,30.8% (inactive)
13,Cc1ccc(N(CC(O)CN2CCCC2)S(=O)(=O)c2ccccc2)cc1 (centres undefined),-2.21% (inactive)
14,C/C(=N\NC(=O)C1(C)CC1(Br)Br)c1ccc(C)cc1C (centres undefined),10% (inactive)
15,Clc1cccc(-c2nc(NCC3CCCO3)c3ccccc3n2)c1 (centres undefined),26.8% (inactive)
16,COc1ccc(C(=O)Nc2ccc(-n3nncc3C(C)(C)C)cc2)cc1,53.1% (active)
17,O=C1c2ccccc2S(=O)(=O)c2cc(N3CCN(c4ccccn4)CC3)ccc21,-6.37% (inactive)
18,C=C1CCN([C@@H](Cc2ccccc2)C(=O)N2CCOCC2)S(=O)(=O)c2ccccc21,1.68% (inactive)
19,CN(CC(=O)Nc1ccccc1C(F)(F)F)C(=O)Cc1ccccc1F,12.1% (inactive)
20,COc1ccc2c(CN3CCN(S(=O)(=O)c4cccs4)CC3)cc(=O)oc2c1,52.4% (active)
21,CCCc1[nH]nc2c1C(c1ccc(OC)c(Cn3nc(C)c(Br)c3C)c1)C(C#N)=C(N)O2 (centres undefined),3.67% (inactive)
22,COC(C/C=C/C(=O)[C@@H](C)OCc1ccccc1)OC,50.1% (active)
